Test results as given in PubChem BioAssay (NCATS).
Inconclusive results are not listed. Active and inactive are the calls of the source. Unless noted, calls come from the whole dose curve; as a rule, active = well fitted curve in the direction sought with a large enough effect; inconclusive = small, poorly fitted or top-dose-only effect, or another doubt; inactive = no such curve, though single readings can be large; an effect the other way counts as inactive or inconclusive.

Columns and labels:
[1] = target: ATP-dependent 6-phosphofructokinase (Trypanosoma brucei brucei) (UniProt O15648); experiment: qHTS Assay to Find Inhibitors of T. brucei phosphofructokinase: hit validation (AID 492961);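 note: luminescence reports ADP formed as PFK phosphorylates fructose-6-phosphate with ATP; % is set by controls: 0 for no effect and ±100 for the full control effect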
In short: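 Compounds titrated; %activity normalized to 0x and 1x enzyme controls, curve-fitted. Readout: ADP-Glo luminescence after 45 min room-temperature reaction of 1.25 nM PFK, 0.1 mM ATP, 0.5 mM F6P, pH 8.0.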

[2] = target: Ubiquitin carboxyl-terminal hydrolase 1 (Homo sapiens) (UniProt O94782); experiment: Inhibitors of USP1/UAF1: Pilot qHTS (AID 504865);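 note: rhodamine fluorescence freed from ubiquitin-rhodamine substrate followed over time; top concentration of the series differs between compounds; % is set by controls: 0 for no effect and ±100 for the full control effect; nearly all actives have a fitted effect of over 35% in size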
In short: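 USP1/UAF1 complex (1nM) preincubated with compound 15 min at room temperature, then Ub-Rho substrate (150nM final) added. Fluorescence read kinetically at 480/540 nm, 6 reads every 60 seconds. Buffer: 50mM HEPES pH 7.8, 0.5mM EDTA, 0.1 mg/ml BSA, 1mM TCEP, 0.01% Tween-20.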

[3] = S16 Schwann cell viability assay (CellTiter-Glo assay) (AID 624031);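 note: native untransfected S16 rat Schwann cells; cellular ATP luminescence as a viability measure; plate controls were DMSO-treated cells for no effect and cell-free wells for full effect; nearly all actives have a fitted effect of over 70% in size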
In short: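 Cells were seeded at 500-750 per well in phenol red-free DMEM with 10% FBS and left overnight. Compounds or DMSO were pinned in, incubation ran 24 h at 37 °C/5% CO2, then CellTiter-Glo reagent was added and luminescence measured.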

[4] = S16 Schwann cell PMP22 intronic element firefly luciferase assay (AID 624032);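 note: plate controls were DMSO for no effect and PTC124 positive control mean for full effect; nearly all actives have a fitted effect of over 30% in size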
In short: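 Rat S16 Schwann cells stably carrying firefly luciferase driven by a PMP22 intronic element, in 10% FBS, treated 24 h at 37 C. ONE-Glo luminescence normalized to PTC124 control and DMSO (0%); curves classed by r2, magnitude and activity.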

[5] = S16 Schwann cell PMP22 intronic element beta-lactamase assay (AID 624044; calls by dose curve;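 note: 0% = DMSO and -100% = potassium clavulanate positive control; nearly all actives have a fitted effect of over 15% in size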)
In short: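 Rat S16 Schwann cells with beta-Lac driven by a PMP22 intronic element, compound-treated 24 h at 37 °C. LiveBLAzer FRET B/G read: 460 nm normalized to potassium clavulanate vs DMSO; 535 nm FRET as viability; concentration-effect curves classified.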

[6] = target: Cytochrome P450 2C9 (Homo sapiens) (UniProt P11712); experiment: Cytochrome P450 family 2 subfamily C member 9 (CYP2C9) small molecule antagonists: luciferase biochemical (cell-free) qHTS assay (AID 1645842; active = well fitted curve in the direction sought with a large enough effect in the repeat runs; an effect the other way counts as inactive or inconclusive; note: % is set by controls: 0 for no effect and ±100 for the full control effect; nearly all actives have a fitted effect of over 55% in size)
In short: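 Luminescence, after 20 min with luciferin detection reagent, reflected CYP2C9 turnover during a 1 h NADPH-driven reaction at 37C. Enzyme-substrate mix contained 0.4% bovine serum albumin and was preincubated with compound 10 min at room temperature.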

[7] = NCATS anti-infectives library activity on HEK293 viability as a counter-qHTS vs the C. elegans viability qHTS (AID 1745854);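 note: HEK293 cells exposed to compounds for 24 hr before the viability read; % is set by controls: 0 for no effect and ±100 for the full control effect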
In short: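 Compounds were acoustically plated (several concentrations, 1:5, final up to 41.7 uM), then 1500 HEK293 cells added per well and incubated 24 hr at 37C, 5% CO2. CellTiter-Glo was added and luminescence read after 10 min.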

[8] = target: Phospholipid hydroperoxide glutathione peroxidase GPX4 (Homo sapiens) (UniProt P36969); experiment: Primary qHTS Assay for Inhibitors of Recombinant Selenoprotein Glutathione Peroxidase 4 (GPX4) (AID 1845192); note: nearly all actives have a fitted effect of over 65% in size
In short: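 GR-coupled assay: recombinant GPX4 preincubated 30 min with compound at room temperature; final 200 nM GPX4, 1 mM GSH, 0.5 mM cumene hydroperoxide, 0.5 mM NADPH, 100 nM GR, 0.01% BSA, pH 7.5 Tris. NADPH fluorescence (340/450 nm) read at 0 and 15 min.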

[9] = qHTS profiling for inhibitors of Plasmodium falciparum proliferation (AID 504749);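 note: 0% = DMSO vehicle and full inhibition = artemisinin control; nearly all actives have a fitted effect of over 60% in size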; conditions: P. falciparum in erythrocytes, SYBR Green DNA, 72 h, at 28.7 µM (top of the series)
In short: (§1)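 P. falciparum-infected erythrocytes (0.3% parasitemia, 2.5% hematocrit) incubated with compound 72 h at 37 C, 5% CO2. Parasite DNA detected by SYBR Green after lysis, overnight at room temperature; normalised to 0.29 uM artemisinin and DMSO.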

3D7 = experiment: as above; conditions: P. falciparum in erythrocytes, SYBR Green DNA, 72 h; series mostly up to 12.8 µM
In short: as §1

7G8 = experiment: as above; conditions: P. falciparum in erythrocytes, SYBR Green DNA, 72 h; series mostly up to 12.8 µM
In short: as §1

AA1029 = experiment: as above; conditions: P. falciparum in erythrocytes, SYBR Green DNA, 72 h; series mostly up to 12.8 µM
In short: as §1

AS120 = experiment: as above; conditions: P. falciparum in erythrocytes, SYBR Green DNA, 72 h; series mostly up to 12.8 µM
In short: as §1

ATS189 = experiment: as above; conditions: P. falciparum in erythrocytes, SYBR Green DNA, 72 h; series mostly up to 12.8 µM
In short: as §1

C2A = experiment: as above; conditions: P. falciparum in erythrocytes, SYBR Green DNA, 72 h; series mostly up to 12.8 µM
In short: as §1

CP185 = experiment: as above; conditions: P. falciparum in erythrocytes, SYBR Green DNA, 72 h; series mostly up to 12.8 µM
In short: as §1

CP191 = experiment: as above; conditions: P. falciparum in erythrocytes, SYBR Green DNA, 72 h; series mostly up to 12.8 µM
In short: as §1

CP192 = experiment: as above; conditions: P. falciparum in erythrocytes, SYBR Green DNA, 72 h; series mostly up to 12.8 µM
In short: as §1

CP194 = experiment: as above; conditions: P. falciparum in erythrocytes, SYBR Green DNA, 72 h; series mostly up to 12.8 µM
In short: as §1

CP201 = experiment: as above; conditions: P. falciparum in erythrocytes, SYBR Green DNA, 72 h; series mostly up to 12.8 µM
In short: as §1

CP203 = experiment: as above; conditions: P. falciparum in erythrocytes, SYBR Green DNA, 72 h; series mostly up to 12.8 µM
In short: as §1

CP211 = experiment: as above; conditions: P. falciparum in erythrocytes, SYBR Green DNA, 72 h; series mostly up to 12.8 µM
In short: as §1

CP215 = experiment: as above; conditions: P. falciparum in erythrocytes, SYBR Green DNA, 72 h; series mostly up to 12.8 µM
In short: as §1

CP217 = experiment: as above; conditions: P. falciparum in erythrocytes, SYBR Green DNA, 72 h; series mostly up to 12.8 µM
In short: as §1

CP237 = experiment: as above; conditions: P. falciparum in erythrocytes, SYBR Green DNA, 72 h; series mostly up to 12.8 µM
In short: as §1

CP238 = experiment: as above; conditions: P. falciparum in erythrocytes, SYBR Green DNA, 72 h; series mostly up to 12.8 µM
In short: as §1

CP247 = experiment: as above; conditions: P. falciparum in erythrocytes, SYBR Green DNA, 72 h; series mostly up to 12.8 µM
In short: as §1

CP250 = experiment: as above; conditions: P. falciparum in erythrocytes, SYBR Green DNA, 72 h; series mostly up to 12.8 µM
In short: as §1

CP252 = experiment: as above; conditions: P. falciparum in erythrocytes, SYBR Green DNA, 72 h; series mostly up to 12.8 µM
In short: as §1

Chain of Phospholipid hydroperoxide glutathione peroxidase GPX4 (Homo sapiens) (P36969 whole entry, looked up): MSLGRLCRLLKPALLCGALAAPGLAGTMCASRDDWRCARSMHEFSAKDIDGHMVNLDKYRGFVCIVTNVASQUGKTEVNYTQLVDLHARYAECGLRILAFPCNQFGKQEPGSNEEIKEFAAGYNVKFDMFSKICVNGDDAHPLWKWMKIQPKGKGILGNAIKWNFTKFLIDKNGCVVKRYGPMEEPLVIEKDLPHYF
Chain of ATP-dependent 6-phosphofructokinase (Trypanosoma brucei brucei) (O15648 whole entry, looked up): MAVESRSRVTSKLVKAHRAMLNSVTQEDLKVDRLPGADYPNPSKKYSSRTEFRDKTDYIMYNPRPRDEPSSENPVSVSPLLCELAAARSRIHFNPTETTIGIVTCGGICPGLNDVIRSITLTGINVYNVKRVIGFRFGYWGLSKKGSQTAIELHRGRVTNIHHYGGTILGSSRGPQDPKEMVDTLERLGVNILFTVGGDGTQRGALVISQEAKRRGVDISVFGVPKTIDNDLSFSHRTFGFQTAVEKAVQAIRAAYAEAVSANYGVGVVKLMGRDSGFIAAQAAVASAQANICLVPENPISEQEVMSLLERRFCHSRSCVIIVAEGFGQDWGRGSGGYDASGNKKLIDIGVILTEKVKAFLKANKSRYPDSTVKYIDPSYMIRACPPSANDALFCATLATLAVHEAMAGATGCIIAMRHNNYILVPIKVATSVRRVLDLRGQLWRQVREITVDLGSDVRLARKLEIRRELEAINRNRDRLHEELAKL
Chain of Ubiquitin carboxyl-terminal hydrolase 1 (Homo sapiens) (O94782 whole entry, looked up): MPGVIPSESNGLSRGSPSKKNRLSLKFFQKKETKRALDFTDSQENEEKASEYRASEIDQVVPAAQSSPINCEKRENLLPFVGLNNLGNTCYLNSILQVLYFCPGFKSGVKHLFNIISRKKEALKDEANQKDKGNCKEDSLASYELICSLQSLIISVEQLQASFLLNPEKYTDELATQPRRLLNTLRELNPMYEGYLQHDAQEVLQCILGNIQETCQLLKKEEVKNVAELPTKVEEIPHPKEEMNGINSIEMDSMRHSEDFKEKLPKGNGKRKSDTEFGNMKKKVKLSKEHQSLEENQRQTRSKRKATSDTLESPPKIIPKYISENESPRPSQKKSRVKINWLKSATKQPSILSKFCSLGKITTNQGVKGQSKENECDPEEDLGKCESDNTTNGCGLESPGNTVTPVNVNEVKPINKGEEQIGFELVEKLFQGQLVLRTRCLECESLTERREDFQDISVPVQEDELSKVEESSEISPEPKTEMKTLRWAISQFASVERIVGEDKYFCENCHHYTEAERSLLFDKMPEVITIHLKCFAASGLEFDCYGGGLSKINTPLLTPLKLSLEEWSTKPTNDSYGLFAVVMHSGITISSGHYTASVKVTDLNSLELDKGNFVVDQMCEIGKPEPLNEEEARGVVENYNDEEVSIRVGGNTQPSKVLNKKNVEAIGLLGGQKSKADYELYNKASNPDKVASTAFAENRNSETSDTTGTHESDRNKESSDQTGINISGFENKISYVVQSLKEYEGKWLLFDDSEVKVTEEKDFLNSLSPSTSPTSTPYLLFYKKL
Chain of Cytochrome P450 2C9 (Homo sapiens) (P11712 whole entry, looked up): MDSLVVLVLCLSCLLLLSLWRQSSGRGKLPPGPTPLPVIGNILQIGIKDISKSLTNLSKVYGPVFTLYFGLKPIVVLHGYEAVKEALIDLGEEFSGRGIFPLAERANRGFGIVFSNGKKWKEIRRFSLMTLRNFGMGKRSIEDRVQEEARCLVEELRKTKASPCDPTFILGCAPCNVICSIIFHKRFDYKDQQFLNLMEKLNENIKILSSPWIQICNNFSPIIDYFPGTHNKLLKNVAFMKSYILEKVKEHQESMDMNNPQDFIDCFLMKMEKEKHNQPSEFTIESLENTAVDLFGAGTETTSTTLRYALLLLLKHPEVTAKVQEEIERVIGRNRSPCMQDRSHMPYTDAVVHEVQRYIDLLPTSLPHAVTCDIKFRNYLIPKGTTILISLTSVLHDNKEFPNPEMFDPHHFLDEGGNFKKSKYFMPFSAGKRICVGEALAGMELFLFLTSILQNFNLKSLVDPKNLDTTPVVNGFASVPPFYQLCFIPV

Nc1nc(NC2CC2)c2ncn([C@H]3C=C[C@@H](CO)C3)c2n1
inactive: outcome [1] | Potency [2] | outcome [3] | Potency [4] | Potency [5] | Potency [6] | outcome [7] | Potency [8] | activity, negative = inhibition ([9]; parasite line A) 8.14% | activity, negative = inhibition ([9]; parasite line B) 1.25% | Potency (3D7) | Potency (7G8) | Potency (AA1029) | Potency (AS120) | Potency (ATS189) | Potency (C2A) | Potency (CP185) | Potency (CP191) | Potency (CP192) | Potency (CP194) | Potency (CP201) | Potency (CP203) | Potency (CP211) | Potency (CP215) | Potency (CP217) | Potency (CP237) | Potency (CP238) | Potency (CP247) | Potency (CP250) | Potency (CP252)
